# Test results published in ChEMBL document CHEMBL4888484, “Replenishing the malaria drug discovery pipeline: Screening and hit evaluation of the MMV Hit Generation Library 1 (HGL1) against asexual blood stage Plasmodium falciparum ,using a nano luciferase reporter read-out” (2022).
# Hit rate of the full screen: of about 150,000 compounds, about 540 (0.36%) showed an effect of 50% or more. The list comes from a sample in which strong results are over-represented; it also holds similar structures and randomly drawn compounds.
# System: Plasmodium falciparum
# Test: Primary screen in NF54 nanoGlo assay, in single point, at 2uM, 72h; a lower Z score goes with more inhibition
# Type: functional, Erythrocyte
# Details: timepoint 72 hour
SMILES,% Inhibition [%],Z score
CCOc1ccc(-c2nc(Cn3ccnn3)co2)cc1,-6,1.08
CC(=O)c1cc(Br)ccc1NCC(=O)N(C)CCC#N,-26,2.93
c1nc(CCNC[C@@H]2CCCN3CCCC[C@H]23)c[nH]1,-15,2.93
O=C1c2ccccc2C(c2ccc(NC(=O)c3cccc4ccccc34)cc2)(c2ccc(NC(=O)c3cccc4ccccc34)cc2)c2ccccc21,95,-13.49
O=C(Cc1ccc(Cl)cc1)Nc1cnc(-n2ccnc2)nc1,4,-0.61
CN(C(=O)OC(C)(C)C)[C@H]1CCCN(C(=O)c2ccn(C)c(=O)c2)C1,3,-0.37
O=C(NC1=NN2C(=NC(c3ccccc3)=C[C@H]2c2ccc(F)cc2)N1)c1ccccc1,-11,1.69
COCCN(Cc1cc2ccc(Cl)cc2nc1N1CCC[C@H](CO)C1)C(=O)c1sccc1C,2,-0.41
COc1ccc(C(=O)N[C@H]2CCN(c3cc(-c4ccc(Cl)cc4)n[nH]3)C2)c(C)c1,-20,2
CC1(C)C(NCC(O)COc2ccc(F)c(F)c2)[C@@H]2CCC[C@@H]21 (stereo not given in full),61,-6.95
O=C(N[C@@H]1CN(Cc2ccc(CO)o2)CCC[C@H]1O)c1ccc(OCc2ccccc2)cc1,26,-2.94
Cn1cc(Br)c2nc[nH]c(=O)c21,-14,1.39
O=C(CCOc1ccc(F)c(Cl)c1)NCc1cccnc1,15,-2.11
CO[C@@H](C)C(=O)N(Cc1ncc[nH]1)c1cncc(Br)c1,2,-0.29
CCNC(=O)O[C@@H]1CC[C@]2(C)C(CC[C@@H](O)[C@H]2CC(=O)NCc2cccs2)[C@]1(C)CO (stereo not given in full),-4,0.6
COc1ccc(CC(=O)N[C@H]2CCOC2)cc1OC,-1,0.14
CCc1ccc(C2=C(C)C(N3CCC(C(=O)NC)CC3)=NS2(=O)=O)cc1,-2,0.29
O=C(Nc1ccc(Cc2ccc(NC(=O)c3ccc(Br)cc3)c(O)c2)cc1O)c1ccc(Br)cc1,60,-1
CCc1nnc([C@@H]2CCCN2C(=O)NCc2ccc(F)cc2)[nH]1,-5,0.68
CN1CCCC[C@@H]1CNC(=O)c1ccc2nc(-c3ccc(F)cc3)cn2c1,-5,0.91

SMILES,% Inhibition [%],Z score
O=C(NCCCn1ccnc1)[C@@H]1Cc2c(ccc3ccccc23)O1,4,-0.47
COc1ccc(-c2c(-c3ccc(C)c(C)c3)[nH]c3c2c(=O)[nH]c(=O)n3C)cc1,-4,0.68
Cc1ccccc1CN[C@H]1CCCOCC1,-4,0.53
Cc1ccc(C(=O)N2CCC3(CCc4nn(Cc5ccccc5)c(=O)n4CC3)CC2)s1,-7,0.82
CC(C)c1noc(CN2CC[C@H](NC(=O)c3ccccn3)[C@@H](O)C2)n1,-2,0.42
COc1ccc(-c2cc3n(n2)C[C@@](C)(C(=O)NCc2ccccc2OC)N(c2cccc(OC)c2)C3=O)cc1,51,-8.04
CN(C)C(=NCCC1CCCC1)N(C)C,-7,0.94
CCN1C[C@H](Nc2ncnc3sc(C)cc23)[C@@H](OC)C1,-9,1.14
O=S(=O)(c1ccccc1)N1CCC(OCCOc2cccnc2)CC1,-7,1.14
CN(C(=O)Cn1c(=O)n(C)c(=O)c2ccccc21)C1CCCCC1,-1,0.19
Cc1ccccc1C(=O)Cc1ncc[nH]1,87,-5.77
Cc1cccc(CN2C[C@@H](O)C[C@H]2c2nnc3n2CCN(C(=O)C(C)C)C3)c1,4,-0.68
COC(=O)c1cc(OC)ccc1-c1cccc(C(=O)N2CCNC[C@@H]2C)c1,-17,1.67
CC1CCN(Cn2c(=S)sc3ccccc32)CC1,-4,0.63
Cc1cc(C)nc(O[C@H]2CCCN(C(=O)c3cccn(C)c3=O)C2)n1,-2,0.22
CC1CCC(C(C)C)C(OC(=O)Cn2nnc(C(N)=O)n2)C1 (stereo not given),19,-2.22
Cc1c(C(=O)O)nn(-c2ccc(F)cc2)c1Oc1ccc(NC(=O)CC(C)C)cc1S(=O)(=O)NCC(C)C,-16,1.93
C[C@@H](CNc1nc(-c2ccccc2)nc2nc(-c3ccc(Cl)cc3)oc12)N1CCCCC1,79,-10.9
CC12CN(S(=O)(=O)c3ccc4c(c3)OCCO4)C3(C(=O)NCCc4ccccc4)CC1CCC23C (stereo not given),-11,1.42
Cc1ccc(S(=O)(=O)Nc2c(S(=O)(=O)c3ccc(C)cc3)c3nc4ccccc4nc3n2CCC(C)C)cc1,85,-10.94
